These results are taken from PubChem BioAssay (EPA / NIEHS).

A short description of assay [1]: ATG_PBREM_CIS: Attagene CIS-FACTORIAL HepG2 Assay for human Phenobarbital-responsive Enhancer Module (PBREM) (AID 2282955). To be noted: HepG2 PBREM cis-reporter, Attagene multiplexed transcription; actives raise or lower the signal. A digest of the protocol:
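HepG2 cells transiently transfected with multiple cis-regulated reporter units measure endogenous transcription factor activity; 24 h compound exposure. Reporter mRNA quantified by RT-PCR, fluorescent labelling, HpaI digestion and capillary electrophoresis; bidirectional fit versus DMSO.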

The target of assay [2] is Paired box protein Pax-6 (Homo sapiens) (UniProt P26367). Briefly: ATG_Pax6_CIS: Attagene CIS-FACTORIAL HepG2 Assay for human Paired Box 6 (PAX6) (AID 2282956). To be noted: HepG2 CIS-FACTORIAL PAX6 reporter transcription, RNA readout; actives raise or lower the signal. In outline:
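Multiplexed cis-reporter HepG2 system; 24 h treatment; reporter mRNA read by RT-PCR/CE fluorescence; bidirectional fit vs DMSO.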

Assay [3] is described as follows: ATG_PXRE_CIS: Attagene CIS-FACTORIAL HepG2 Assay for human Pregnane X Receptor Element (PXRE) (AID 2282957). The note with it: HepG2 Attagene CIS-FACTORIAL PXRE reporter, mRNA; actives raise or lower the signal. A digest of the protocol:
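HepG2 cells transiently transfected with cis-element-driven multiplexed reporter units; after 24 h chemical exposure, reporter mRNA measured by RT-PCR, 6-FAM labelling, HpaI digestion and capillary electrophoresis. Bidirectional fitting relative to DMSO.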

Assay [4] is described as follows: ATG_PPRE_CIS: Attagene CIS-FACTORIAL HepG2 Assay for human Peroxisome Proliferator-activated Response Element (PPRE) (AID 2282958). To be noted: HepG2 PPRE cis-element reporter, Attagene transcription factor profiling; actives raise or lower the signal. A digest of the protocol: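 HepG2 cells are transiently transfected with multiplexed cis-promoter reporter units to report endogenous PPAR activity. After 24 h dosing, reporter mRNA is read by RT-PCR and capillary electrophoresis. Fitting is bidirectional against DMSO.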

A short description of assay [5]: ATG_RORE_CIS: Attagene CIS-FACTORIAL HepG2 Assay for human RAR-related Orphan Receptor Element (RORE) (AID 2282959). The note with it: HepG2 Attagene cis-factorial RORE reporter, mRNA; actives raise or lower the signal. In outline:
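HepG2 cells carrying transiently transfected cis-regulated reporter units; RORE-driven reporter mRNA quantified 24 h post-dosing by RT-PCR, 6-FAM primer extension, HpaI digestion and capillary electrophoresis. Bidirectional fit versus DMSO.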

The nature of assay [6]: ATG_Sox_CIS: Attagene CIS-FACTORIAL HepG2 Assay for human SRY-box transcription factor (SOX) (AID 2282960). The note with it: HepG2 Attagene cis-factorial SOX reporter, mRNA; actives raise or lower the signal. In outline:
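HepG2 cells transiently transfected with multiple cis-regulated reporter units, then dosed for 24 h. Reporter mRNA quantified by RT-PCR, fluorescent labelling, HpaI digestion and capillary electrophoresis; bidirectional fit versus DMSO.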

For assay [7], the target named is Transcription factor Sp1 (Homo sapiens) (UniProt P08047). The experiment in a line: ATG_Sp1_CIS: Attagene CIS-FACTORIAL HepG2 Assay for human Specificity Protein 1 (Sp1) (AID 2282961). To be noted: HepG2 Sp1 cis-reporter transcription, actives raise or lower the signal. In outline:
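HepG2 cells transiently transfected with multiplexed cis-regulated reporter constructs, chemical exposure 24 h. Reporter mRNA quantified by RT-PCR with capillary electrophoresis; bidirectional fit relative to DMSO.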

The nature of assay [8]: ATG_SREBP_CIS: Attagene CIS-FACTORIAL HepG2 Assay for human Sterol Regulatory Element Binding (SREBP) (AID 2282962). To be noted: HepG2 Attagene cis-factorial SREBP reporter, mRNA; actives raise or lower the signal. In outline: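 mRNA induction of transfected cis-promoter reporters in HepG2 cells, 24 h post-dose. Detection: RT-PCR with 6-FAM-labelled products, HpaI digest, capillary electrophoresis. DMSO served as negative control and baseline.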

Assay [9] has as its target Signal transducer and activator of transcription 3 (Homo sapiens) (UniProt P40763). Briefly: ATG_STAT3_CIS: Attagene CIS-FACTORIAL HepG2 Assay for human Signal Transducer and Activator of Transcription 3 (STAT3) (AID 2282963). To be noted: HepG2, Attagene cis-factorial STAT3 reporter transcription; actives raise or lower the signal. A digest of the protocol:
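HepG2 cells transiently transfected with multiple cis-element-driven reporter units report endogenous transcription factor activity. After 24 h compound exposure, reporter mRNA is measured by RT-PCR, 6-FAM labelling, HpaI digestion and capillary electrophoresis. Fitted bidirectionally versus DMSO.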

Assay [10] is described as follows: ATG_TA_CIS: Attagene CIS-FACTORIAL HepG2 Assay for human TA Basal Promoter (AID 2282964). The note with it: HepG2 Attagene CIS-factorial TA basal promoter reporter; actives raise or lower the signal. In outline:
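Fluorescence from labelled RT-PCR reporter fragments, separated by capillary electrophoresis, gives the signal. Cells: HepG2 transiently carrying multiple reporter units, 24 h chemical dosing. Gain or loss relative to DMSO.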

The nature of assay [11]: ATG_TCF_b_cat_CIS: Attagene CIS-FACTORIAL HepG2 Assay for human T-Cell-Factor with beta-catenin (TCF/b-cat) (AID 2282965). The note with it: HepG2 TCF/beta-catenin cis-reporter transcription, actives raise or lower the signal. In outline: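 HepG2, transient MRTU transfection, cis-element-driven reporters (endogenous TFs). 24 h compound exposure. Readout: reporter mRNA by RT-PCR + 6-FAM primer extension, HpaI digest, capillary electrophoresis. Gain/loss fit vs DMSO baseline.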

Assay [12] in a line: ATG_TAL_CIS: Attagene CIS-FACTORIAL HepG2 Assay for human TAL Basal Promoter (AID 2282966).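 Further: background control endpoint measuring basal TAL promoter reporter mRNA not a specific factor.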 The note with it: HepG2 Attagene cis-factorial TAL promoter reporter; actives raise or lower the signal. In outline: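 HepG2 cells transiently transfected with multiplexed cis-promoter reporter units, dosed 24 h. Reporter mRNA quantified by RT-PCR, 6-FAM labelling, HpaI digestion and capillary electrophoresis; TAL basal promoter serves as background control, fitted bidirectionally versus DMSO.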

Assay [13] in a line: ATG_TGFb_CIS: Attagene CIS-FACTORIAL HepG2 Assay for human Transforming Growth Factor (TGF) (AID 2282967). The note with it: HepG2 Attagene CIS TGFb reporter, mRNA transcription; actives raise or lower the signal. A digest of the protocol: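 Bidirectional fitting relative to DMSO gave the endpoint. Underlying data: reporter mRNA from HepG2 cells carrying transiently transfected cis-regulated reporter constructs, harvested 24 h after dosing and analyzed by RT-PCR and capillary electrophoresis.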

In assay [14] the target is Estrogen receptor (Homo sapiens) (UniProt P03372). Briefly: ATG_ERa_TRANS: Attagene TRANS-FACTORIAL HepG2 Assay for human Estrogen Receptor alpha (ERa) (AID 2282970; active means hit-call score of the fitted dose curve at least 0.9, where 1 is the maximum). To be noted: HepG2 Attagene TRANS ERa GAL4 reporter, mRNA. In outline: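 HepG2 cells transiently transfected with multiplexed GAL4-UAS reporter units read out chimeric NR-Gal4 activity. After 24 h compound exposure, reporter mRNA was quantified by RT-PCR, 6-FAM labeling, HpaI digestion and capillary electrophoresis, relative to DMSO.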

For assay [15], the target named is Steroid hormone receptor ERR1 (Homo sapiens) (UniProt P11474). Briefly: ATG_ERRa_TRANS: Attagene TRANS-FACTORIAL HepG2 Assay for human Estrogen-Related Receptor alpha (ERRa) (AID 2282971; active means hit-call score of the fitted dose curve at least 0.9, where 1 is the maximum). To be noted: HepG2 Attagene TRANS reporter, ERRa transactivation. In outline:
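HepG2 cells transiently transfected with GAL4-UAS reporter units and chimeric NR-Gal4 constructs; after 24 hour compound incubation, reporter mRNA quantified by RT-PCR, fluorescent labelling and capillary electrophoresis, gain of signal versus DMSO.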

Assay [16] has as its target X-box-binding protein 1 (Homo sapiens) (UniProt P17861). Briefly: ATG_Xbp1_CIS: Attagene CIS-FACTORIAL HepG2 Assay for human X-box Binding Protein 1 (XBP1) (AID 2282972). To be noted: HepG2 XBP1 cis-element reporter, Attagene multiplex; actives raise or lower the signal. A digest of the protocol:
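Fluorescence-labelled cDNA fragments from reporter transcripts, separated by capillary electrophoresis, give the signal. Source: HepG2 cells transfected with promoter-driven reporter units, harvested 24 h post-dose. DMSO served as reference for bidirectional curve fitting.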

Assay [17] can be described thus: ATG_M_19_TRANS: Attagene TRANS-FACTORIAL HepG2 Assay for M19 Transcription Factor (Internal Marker) (AID 2282974; active means hit-call score of the fitted dose curve at least 0.9, where 1 is the maximum). The note with it: HepG2 Attagene TRANS-FACTORIAL M19 internal marker reporter. A digest of the protocol:
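HepG2 transiently transfected with GAL4-UAS multiplex reporter constructs, exposed 24 h; reporter RNA quantified by RT-PCR, 6-FAM labeling, HpaI digestion and capillary electrophoresis; internal background marker fitted upward versus DMSO.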

A short description of assay [18]: ATG_VDRE_CIS: Attagene CIS-FACTORIAL HepG2 Assay for human Vitamin D Receptor Element (VDRE) (AID 2282968). To be noted: HepG2 VDRE cis-reporter transcription, actives raise or lower the signal. A digest of the protocol:
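Transiently transfected HepG2 cells carrying cis-regulated reporter transcription units were exposed for 24 h. Reporter mRNA was measured by RT-PCR with fluorescent labelling and capillary electrophoresis, and fitted in both directions against DMSO.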

Molecules are shown by their SMILES. Inconclusive results are not listed. Active and inactive are the calls of the source. How the source made its calls, unless noted: active means hit-call score of the fitted dose curve at least 0.9, where 1 is the maximum; inactive means score below 0.9.

Sequence of Estrogen receptor (Homo sapiens) (P03372 whole entry, looked up, the tested form may be a part): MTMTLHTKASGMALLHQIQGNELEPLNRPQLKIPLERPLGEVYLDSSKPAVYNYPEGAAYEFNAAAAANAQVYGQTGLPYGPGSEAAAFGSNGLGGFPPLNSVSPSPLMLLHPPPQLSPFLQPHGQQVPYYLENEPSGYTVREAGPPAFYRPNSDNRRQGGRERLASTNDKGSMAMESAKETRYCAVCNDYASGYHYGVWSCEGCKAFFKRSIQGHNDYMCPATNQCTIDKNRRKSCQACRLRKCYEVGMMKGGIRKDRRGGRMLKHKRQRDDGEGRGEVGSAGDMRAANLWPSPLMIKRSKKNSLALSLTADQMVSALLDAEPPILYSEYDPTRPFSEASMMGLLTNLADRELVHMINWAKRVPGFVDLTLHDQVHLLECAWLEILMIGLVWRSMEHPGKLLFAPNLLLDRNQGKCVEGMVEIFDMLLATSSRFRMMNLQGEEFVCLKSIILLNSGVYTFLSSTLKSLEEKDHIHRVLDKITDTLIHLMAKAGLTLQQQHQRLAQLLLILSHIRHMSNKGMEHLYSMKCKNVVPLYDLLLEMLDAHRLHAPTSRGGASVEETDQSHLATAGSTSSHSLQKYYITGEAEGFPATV
Sequence of X-box-binding protein 1 (Homo sapiens) (P17861 whole entry, looked up, the tested form may be a part): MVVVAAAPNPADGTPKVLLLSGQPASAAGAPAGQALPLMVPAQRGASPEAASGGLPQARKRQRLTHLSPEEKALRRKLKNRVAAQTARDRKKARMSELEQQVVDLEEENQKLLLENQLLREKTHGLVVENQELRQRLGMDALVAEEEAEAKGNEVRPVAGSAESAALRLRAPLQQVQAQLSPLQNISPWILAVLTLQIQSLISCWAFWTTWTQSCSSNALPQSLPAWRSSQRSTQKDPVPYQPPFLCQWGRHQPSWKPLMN
Sequence of Paired box protein Pax-6 (Homo sapiens) (P26367 whole entry, looked up): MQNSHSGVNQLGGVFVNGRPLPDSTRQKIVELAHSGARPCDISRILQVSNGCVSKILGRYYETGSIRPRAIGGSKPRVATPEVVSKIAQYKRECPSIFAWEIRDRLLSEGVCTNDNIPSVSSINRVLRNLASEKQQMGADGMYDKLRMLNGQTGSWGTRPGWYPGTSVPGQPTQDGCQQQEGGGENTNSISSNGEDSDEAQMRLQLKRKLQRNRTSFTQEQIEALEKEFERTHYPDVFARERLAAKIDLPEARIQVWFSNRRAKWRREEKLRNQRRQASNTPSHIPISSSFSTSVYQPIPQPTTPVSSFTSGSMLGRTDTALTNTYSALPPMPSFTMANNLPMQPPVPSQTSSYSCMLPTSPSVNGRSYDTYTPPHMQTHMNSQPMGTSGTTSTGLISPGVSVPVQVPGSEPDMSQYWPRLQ
Sequence of Signal transducer and activator of transcription 3 (Homo sapiens) (P40763 whole entry, looked up): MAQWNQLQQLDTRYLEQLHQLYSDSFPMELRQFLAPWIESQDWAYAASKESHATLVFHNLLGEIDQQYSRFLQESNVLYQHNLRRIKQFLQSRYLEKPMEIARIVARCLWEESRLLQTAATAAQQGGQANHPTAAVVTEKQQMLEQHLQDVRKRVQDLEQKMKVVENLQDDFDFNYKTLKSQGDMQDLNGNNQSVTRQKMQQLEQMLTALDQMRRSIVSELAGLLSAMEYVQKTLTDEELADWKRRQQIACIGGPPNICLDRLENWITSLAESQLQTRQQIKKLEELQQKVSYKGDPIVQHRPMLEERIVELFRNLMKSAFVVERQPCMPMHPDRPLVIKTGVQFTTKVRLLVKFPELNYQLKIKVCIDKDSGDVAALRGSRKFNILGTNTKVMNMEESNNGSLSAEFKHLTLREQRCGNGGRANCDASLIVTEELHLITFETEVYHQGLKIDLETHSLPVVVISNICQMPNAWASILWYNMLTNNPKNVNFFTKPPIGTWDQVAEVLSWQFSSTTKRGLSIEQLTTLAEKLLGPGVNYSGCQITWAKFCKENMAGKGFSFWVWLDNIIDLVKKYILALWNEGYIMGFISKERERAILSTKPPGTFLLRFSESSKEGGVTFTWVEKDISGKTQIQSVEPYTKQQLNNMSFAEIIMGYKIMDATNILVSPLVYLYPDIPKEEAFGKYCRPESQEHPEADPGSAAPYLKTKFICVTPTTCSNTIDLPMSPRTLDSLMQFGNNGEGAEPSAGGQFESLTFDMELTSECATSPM
Sequence of Transcription factor Sp1 (Homo sapiens) (P08047 whole entry, looked up): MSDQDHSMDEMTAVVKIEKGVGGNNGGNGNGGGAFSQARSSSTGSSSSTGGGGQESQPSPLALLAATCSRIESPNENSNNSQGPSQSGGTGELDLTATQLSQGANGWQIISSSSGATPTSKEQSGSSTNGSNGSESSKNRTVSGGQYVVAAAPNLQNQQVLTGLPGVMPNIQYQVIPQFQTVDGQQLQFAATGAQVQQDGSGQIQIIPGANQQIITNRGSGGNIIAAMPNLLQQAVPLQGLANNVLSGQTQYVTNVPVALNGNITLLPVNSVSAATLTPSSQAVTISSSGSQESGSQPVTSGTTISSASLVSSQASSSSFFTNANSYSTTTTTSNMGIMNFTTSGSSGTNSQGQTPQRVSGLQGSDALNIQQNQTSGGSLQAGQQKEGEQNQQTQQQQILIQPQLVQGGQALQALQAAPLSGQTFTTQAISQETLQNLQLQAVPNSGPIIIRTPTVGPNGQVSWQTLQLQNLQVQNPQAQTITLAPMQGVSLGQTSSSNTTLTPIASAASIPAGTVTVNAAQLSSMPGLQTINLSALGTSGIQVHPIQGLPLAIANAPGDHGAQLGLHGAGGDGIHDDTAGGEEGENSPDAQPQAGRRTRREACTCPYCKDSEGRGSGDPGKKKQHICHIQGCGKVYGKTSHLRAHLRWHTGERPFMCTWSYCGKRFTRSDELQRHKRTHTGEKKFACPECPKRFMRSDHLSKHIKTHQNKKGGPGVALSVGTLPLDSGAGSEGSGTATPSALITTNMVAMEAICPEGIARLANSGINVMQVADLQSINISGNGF
Sequence of Steroid hormone receptor ERR1 (Homo sapiens) (P11474 whole entry, looked up, the tested form may be a part): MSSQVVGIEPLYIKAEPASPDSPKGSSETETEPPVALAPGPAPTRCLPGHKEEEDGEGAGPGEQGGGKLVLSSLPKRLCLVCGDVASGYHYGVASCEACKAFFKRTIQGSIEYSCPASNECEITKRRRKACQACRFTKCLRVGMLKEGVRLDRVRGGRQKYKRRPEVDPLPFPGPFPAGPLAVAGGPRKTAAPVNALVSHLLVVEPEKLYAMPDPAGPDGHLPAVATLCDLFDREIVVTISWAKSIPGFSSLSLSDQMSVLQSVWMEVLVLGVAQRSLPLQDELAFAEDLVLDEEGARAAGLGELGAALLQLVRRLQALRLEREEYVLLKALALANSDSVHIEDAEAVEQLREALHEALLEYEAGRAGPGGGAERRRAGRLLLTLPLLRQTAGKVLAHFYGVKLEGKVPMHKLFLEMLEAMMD

As a reminder, the AC50 is the concentration giving half of the maximal activity seen. Turning to `CC(C)Oc1cccc(NC(=O)c2ccccc2C(F)(F)F)c1`, the outcome in assay [1], in [2], in [6], in assay [7], in [8] and in assay [9] was inactive. For the same molecule, the molecule was called inactive in assay [10], in assay [11], in assay [12], in assay [13], in assay [14] and in [15]. In addition, the result in assay [16] and in [17] was inactive. The AC50 was 4.22 µM (active) in assay [3], 21.3 µM (active) in [4] and 33.6 µM (active) in assay [5].
In the case of `CCOC(=O)C(C)OC(=O)c1cc(Oc2ccc(C(F)(F)F)cc2Cl)ccc1[N+](=O)[O-]` (configuration not stated), the AC50 in assay [1] was 19.1 µM (active); in assay [3] it was 7.84 µM (active); in assay [4], 11.7 µM (active); in assay [5] it was 50 µM (active); in assay [8], 19.3 µM (active); in [14], 50 µM (active). Further, the molecule was classed as inactive in [2], in assay [6], in assay [7], in assay [9], in assay [10] and in assay [11]. Also, the molecule was called inactive in assay [12], in assay [13] and in [16].
On to `CNC(=O)N(C)c1nnc(C(C)(C)C)s1`, for which the result in [1], in assay [2], in [4], in [5], in assay [6] and in assay [7] was inactive. The result in assay [8], in assay [9], in [10], in assay [11], in assay [12] and in assay [13] was inactive. Moreover, the result in assay [14] and in assay [16] was inactive. In addition, the AC50 in assay [3] was 50 µM (active).
On to `N#Cc1c(Cl)cccc1Cl`, for which the outcome in assay [1], in [2], in assay [4], in assay [5], in assay [6] and in [7] was inactive. In addition, the result in assay [8], in assay [9], in assay [10], in assay [11], in assay [12] and in [13] was inactive. The molecule was called inactive in assay [14], in assay [16] and in assay [17]. Further, in assay [3], the AC50 is 21.6 µM (active).
`CN=C=S`: the result in assay [1], in assay [2], in [3], in assay [5], in [6] and in assay [9] was inactive. Also, the outcome in assay [10], in assay [11], in assay [12], in [13], in assay [14] and in [16] was inactive. In addition, the half-maximal activity concentration (AC50) was 18.3 µM (active) in assay [4], 13.3 µM (active) in [7] and 13.1 µM (active) in [8].
As to `CCN(CC)C(=O)C(C)Oc1cccc2ccccc12` (configuration not stated), the AC50 in [1] was 0.949 µM (active); in assay [3] it was 0.163 µM (active); in assay [4], 50 µM (active); in [5], 28 µM (active); in assay [8], 28.8 µM (active); in assay [14], 29.8 µM (active). In addition, the call in assay [2], in [6], in [7], in assay [9], in [10] and in assay [11] was inactive. For the same molecule, the molecule was called inactive in assay [12], in assay [13], in assay [16] and in [17].
As for `CCNC(=O)NC(=O)C(C#N)=NOC`, the outcome in assay [1], in assay [2], in assay [3], in assay [4], in assay [5] and in assay [6] was inactive. For the same molecule, the molecule was called inactive in [7], in assay [8], in assay [9], in assay [10], in [11] and in [12]. Moreover, the molecule was called inactive in [13], in [18], in assay [14], in assay [15], in assay [16] and in [17].
